# PubChem BioAssay (NCI)
# Values joined by “and” are separate entries in the source; they are usually repeats but may differ in a detail not shown here. Equal values may be shown once. The panel holds about 79,000 compounds, 15% with a hit somewhere; the sample as a whole holds those more often. Where a structure was tested more than once in an assay, its records may differ in their call. Active and inactive are the calls of the source. No stated cut-off is given here; in the data, active means growth inhibition above about 70%; inactive means the rest.
# How the values were obtained:
# [1] = NCI Yeast Anticancer Drug Screen. Data for the rad52 strain (AID 147);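 further: 0% = growth of vehicle-treated control cultures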; conditions: S. cerevisiae rad52 mutant growth inhibition, stronger effect = higher value
# Summary of the method: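 Inhibition of yeast growth, referenced to vehicle controls, was the measured output for a strain with defective DNA damage repair.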
# [2] = NCI Yeast Anticancer Drug Screen. Data for the wt1 strain (AID 149);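 further: 0% = growth of vehicle-treated wt1 cultures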; conditions: S. cerevisiae wt1 strain (SPY 50644) growth inhibition, stronger effect = higher value
# Summary of the method: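 Measured: growth of wt1 yeast under compound versus vehicle treatment, reported as inhibition.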
# [3] = NCI Yeast Anticancer Drug Screen. Data for the rad50EPP+ strain (AID 151);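 further: 0% = growth of vehicle-treated control cultures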; conditions: S. cerevisiae rad50 mutant strain, stronger effect = higher value
# Summary of the method: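 Genetically defined yeast (rad50EPP+, DNA damage repair alteration) is grown with compound, and inhibition of growth is expressed relative to vehicle-treated controls.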
# [4] = NCI Yeast Anticancer Drug Screen. Data for the mgt1 strain (AID 153); conditions: S. cerevisiae mgt1 mutant growth inhibition, stronger effect = higher value
# Summary of the method: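 In the mgt1 strain, test compounds were added and growth inhibition was determined relative to vehicle-treated controls.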
# [5] = NCI Yeast Anticancer Drug Screen. Data for the rad50 strain (AID 155);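 further: 0% = growth of vehicle-only cultures of the same strain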; conditions: S. cerevisiae rad50 strain growth inhibition, stronger effect = higher value
# Summary of the method: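 Growth of the mutant yeast was measured after compound exposure and referenced to vehicle-treated cultures.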
# [6] = NCI Yeast Anticancer Drug Screen. Data for the mec2-1 strain (AID 157); conditions: S. cerevisiae mec2-1 strain, stronger effect = higher value
# Summary of the method: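 Each compound was tested on mec2-1 yeast, a strain altered in DNA damage repair or cell cycle control. Growth inhibition is reported relative to vehicle.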
# [7] = NCI Yeast Anticancer Drug Screen. Data for the sgs1 mgt1 strain (AID 161);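 further: 0% = growth of cultures given vehicle only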; conditions: S. cerevisiae sgs1 mgt1 strain, stronger effect = higher value
# Summary of the method: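 Test agents were incubated with a DNA-repair-mutant yeast strain. Growth was then read and compared against vehicle-treated controls.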
# [8] = NCI Yeast Anticancer Drug Screen. Data for the CLN2oe strain (AID 163);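 further: 0% = growth of vehicle-only control cultures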; conditions: S. cerevisiae CLN2oe strain, stronger effect = higher value
# Summary of the method: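 First, the altered yeast strain was treated with each compound; second, its growth was measured; finally, inhibition was derived by comparison with vehicle controls.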
# [9] = NCI Yeast Anticancer Drug Screen. Data for the cln2 rad14 strain (AID 165);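 further: 0% = growth equal to vehicle treated cultures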; conditions: S. cerevisiae cln2 rad14 strain, stronger effect = higher value
# Summary of the method: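 Test compounds were added to cln2 rad14 yeast cultures; inhibition of growth was then determined by comparison with vehicle treatment.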
# [10] = NCI Yeast Anticancer Drug Screen. Data for the bub3 strain (AID 167); conditions: S. cerevisiae bub3 mutant strain, stronger effect = higher value
# Summary of the method: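 Whole-cell yeast assay. The mutant strain was incubated with compounds, and growth inhibition was determined by comparison with vehicle-treated cells.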
# [11] = NCI Yeast Anticancer Drug Screen. Data for the sgs1 strain (AID 173);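 further: 0% = growth of vehicle-only control cultures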; conditions: S. cerevisiae sgs1 mutant, stronger effect = higher value
# Summary of the method: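 Vehicle-treated cultures served as reference for growth inhibition of a yeast strain altered in DNA damage repair or cell cycle control after compound exposure.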
# [12] = NCI Yeast Anticancer Drug Screen. Data for the mlh1 rad18 strain (AID 175); conditions: S. cerevisiae mlh1 rad18 strain growth inhibition, stronger effect = higher value
# Summary of the method: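 Inhibition values reflect reduced growth of mutant yeast versus vehicle-treated controls following compound exposure; the mutations affect DNA damage repair.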
# [13] = NCI Yeast Anticancer Drug Screen. Data for the rad18 strain (AID 177); conditions: S. cerevisiae rad18 mutant growth inhibition, stronger effect = higher value
# Summary of the method: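 Steps: expose repair-mutant yeast to compound; measure growth; express as inhibition relative to vehicle control.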
# [14] = NCI Yeast Anticancer Drug Screen. Data for the rad14 strain (AID 159);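 further: 0% = growth of vehicle-treated control cultures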; conditions: S. cerevisiae rad14 strain growth inhibition, stronger effect = higher value
# Summary of the method: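 Here, inhibition of yeast growth was measured after compound exposure, using a strain with a genetic defect in DNA damage repair and vehicle-treated cultures as the reference.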
# [15] = NCI Yeast Anticancer Drug Screen. Data for the wt2 strain (AID 169);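 further: 0% = growth of vehicle-treated yeast cultures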; conditions: S. cerevisiae wt2 strain growth inhibition, stronger effect = higher value
# Summary of the method: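 The panel's yeast strains carry defined changes in DNA repair or cell cycle genes. Each strain is grown with compound, and growth loss is scored relative to vehicle.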
# [16] = at 5.0 µM (retest, dose inferred, filed as 0.5)
# [17] = at 50.0 µM (retest, dose inferred, filed as 5.0)
smiles,measurement,setting,value
CCCCN(CCCC)C(=O)/C=C/c1ccccc1,growth inhibition,[1]; at 1.2 µM,-12% (inactive)
same,growth inhibition,[1]; at 3.7 µM,-9% (inactive)
same,growth inhibition,[1]; at 11.0 µM,-11% (inactive)
same,growth inhibition,[1]; at 33.0 µM,18% (inactive)
same,growth inhibition,[1]; at 100.0 µM,93% (active)
same,growth inhibition,[2]; at 1.2 µM,0% (inactive)
same,growth inhibition,[2]; at 3.7 µM,3% (inactive)
same,growth inhibition,[2]; at 11.0 µM,11% (inactive)
same,growth inhibition,[2]; at 33.0 µM,10% (inactive)
same,growth inhibition,[2]; at 100.0 µM,82% (active)
same,growth inhibition,[3]; at 1.2 µM,-7% (inactive)
same,growth inhibition,[3]; at 3.7 µM,-20% (inactive)
same,growth inhibition,[3]; at 11.0 µM,-2% (inactive)
same,growth inhibition,[3]; at 33.0 µM,14% (inactive)
same,growth inhibition,[3]; at 100.0 µM,33% (inactive)
same,growth inhibition,[4]; at 1.2 µM,-4% (inactive)
same,growth inhibition,[4]; at 3.7 µM,-9% (inactive)
same,growth inhibition,[4]; at 11.0 µM,-5% (inactive)
same,growth inhibition,[4]; at 33.0 µM,-1% (inactive)
same,growth inhibition,[4]; at 100.0 µM,48% (inactive)
same,growth inhibition,[5]; at 1.2 µM,-15% (inactive)
same,growth inhibition,[5]; at 3.7 µM,-12% (inactive)
same,growth inhibition,[5]; [16],5% (inactive)
same,growth inhibition,[5]; at 11.0 µM,-10% (inactive)
same,growth inhibition,[5]; at 33.0 µM,15% (inactive)
same,growth inhibition,[5]; [17],84% (active)
same,growth inhibition,[5]; at 50.0 µM,93.3% (active)
same,growth inhibition,[5]; at 100.0 µM,89% (active)
same,growth inhibition,[6]; at 1.2 µM,-5% (inactive)
same,growth inhibition,[6]; at 3.7 µM,-5% (inactive)
same,growth inhibition,[6]; [16],-1% (inactive)
same,growth inhibition,[6]; at 11.0 µM,-6% (inactive)
same,growth inhibition,[6]; at 33.0 µM,-4% (inactive)
same,growth inhibition,[6]; [17],85% (active)
same,growth inhibition,[6]; at 50.0 µM,92.2% (active)
same,growth inhibition,[6]; at 100.0 µM,79% (active)
same,growth inhibition,[7]; [16],4% (inactive)
same,growth inhibition,[7]; [17],92% (active)
same,growth inhibition,[7]; at 50.0 µM,92.2% (active)
same,growth inhibition,[8]; at 1.2 µM,-9% (inactive)
same,growth inhibition,[8]; at 3.7 µM,-6% (inactive)
same,growth inhibition,[8]; at 11.0 µM,-23% (inactive)
same,growth inhibition,[8]; at 33.0 µM,-9% (inactive)
same,growth inhibition,[8]; at 100.0 µM,43% (inactive)
same,growth inhibition,[9]; [16],7% (inactive)
same,growth inhibition,[9]; [17],20% (inactive)
same,growth inhibition,[9]; at 50.0 µM,68% (inactive)
same,growth inhibition,[10]; at 1.2 µM,-2% (inactive)
same,growth inhibition,[10]; at 3.7 µM,10% (inactive)
same,growth inhibition,[10]; [16],18% (inactive)
same,growth inhibition,[10]; at 11.0 µM,21% (inactive)
same,growth inhibition,[10]; at 33.0 µM,33% (inactive)
same,growth inhibition,[10]; [17],76% (active)
same,growth inhibition,[10]; at 50.0 µM,74.2% (active)
same,growth inhibition,[10]; at 100.0 µM,70% (active)
same,growth inhibition,[11]; at 1.2 µM,-17% (inactive)
same,growth inhibition,[11]; at 3.7 µM,-6% (inactive)
same,growth inhibition,[11]; at 11.0 µM,8% (inactive)
same,growth inhibition,[11]; at 33.0 µM,33% (inactive)
same,growth inhibition,[11]; at 100.0 µM,87% (active)
same,growth inhibition,[12]; [16],-3% (inactive)
same,growth inhibition,[12]; [17],88% (active)
same,growth inhibition,[12]; at 50.0 µM,81.2% (active)
same,growth inhibition,[13]; at 1.2 µM,-6% (inactive)
same,growth inhibition,[13]; at 3.7 µM,-9% (inactive)
same,growth inhibition,[13]; at 11.0 µM,-3% (inactive)
same,growth inhibition,[13]; at 33.0 µM,4% (inactive)
same,growth inhibition,[13]; at 100.0 µM,61% (inactive)
O=c1ssc(=Nc2ccccc2)n1-c1ccccc1,growth inhibition,[1]; at 1.2 µM,10% (inactive)
same,growth inhibition,[1]; at 3.7 µM,9% (inactive)
same,growth inhibition,[1]; at 11.0 µM,5% (inactive)
same,growth inhibition,[1]; at 33.0 µM,20% (inactive)
same,growth inhibition,[1]; at 100.0 µM,62% (inactive)
same,growth inhibition,[2]; at 1.2 µM,-3% (inactive)
same,growth inhibition,[2]; at 3.7 µM,-5% (inactive)
same,growth inhibition,[2]; at 11.0 µM,-4% (inactive)
same,growth inhibition,[2]; at 33.0 µM,0% (inactive)
same,growth inhibition,[2]; at 100.0 µM,11% (inactive)
same,growth inhibition,[3]; at 1.2 µM,6% (inactive)
same,growth inhibition,[3]; at 3.7 µM,3% (inactive)
same,growth inhibition,[3]; at 11.0 µM,3% (inactive)
same,growth inhibition,[3]; at 33.0 µM,32% (inactive)
same,growth inhibition,[3]; at 100.0 µM,80% (active)
same,growth inhibition,[5]; at 1.2 µM,9% (inactive)
same,growth inhibition,[5]; at 3.7 µM,5% (inactive)
same,growth inhibition,[5]; [16],23% (inactive) and 20% (inactive)
same,growth inhibition,[5]; at 11.0 µM,2% (inactive)
same,growth inhibition,[5]; at 33.0 µM,29% (inactive)
same,growth inhibition,[5]; [17],99% (active)
same,growth inhibition,[5]; at 50.0 µM,99.5% (active) and 99% (active)
same,growth inhibition,[5]; at 100.0 µM,72% (active)
same,growth inhibition,[6]; at 1.2 µM,-6% (inactive)
same,growth inhibition,[6]; at 3.7 µM,-3% (inactive)
same,growth inhibition,[6]; [16],-2% (inactive) and 5% (inactive)
same,growth inhibition,[6]; at 11.0 µM,-3% (inactive)
same,growth inhibition,[6]; at 33.0 µM,5% (inactive)
same,growth inhibition,[6]; [17],97% (active) and 98% (active)
same,growth inhibition,[6]; at 50.0 µM,99.8% (active) and 99.5% (active)
same,growth inhibition,[6]; at 100.0 µM,33% (inactive)
same,growth inhibition,[14]; at 1.2 µM,5% (inactive)
same,growth inhibition,[14]; at 3.7 µM,4% (inactive)
same,growth inhibition,[14]; at 11.0 µM,1% (inactive)
same,growth inhibition,[14]; at 33.0 µM,11% (inactive)
same,growth inhibition,[14]; at 100.0 µM,30% (inactive)
same,growth inhibition,[7]; [16],49% (inactive) and 27% (inactive)
same,growth inhibition,[7]; [17],99% (active) and 100% (active)
same,growth inhibition,[7]; at 50.0 µM,98.2% (active) and 99.3% (active)
same,growth inhibition,[8]; at 1.2 µM,2% (inactive)
same,growth inhibition,[8]; at 3.7 µM,-4% (inactive)
same,growth inhibition,[8]; at 11.0 µM,-4% (inactive)
same,growth inhibition,[8]; at 33.0 µM,7% (inactive)
same,growth inhibition,[8]; at 100.0 µM,30% (inactive)
same,growth inhibition,[9]; [16],-11% (inactive) and -1% (inactive)
same,growth inhibition,[9]; [17],86% (active) and 64% (inactive)
same,growth inhibition,[9]; at 50.0 µM,99.5% (active) and 66.2% (inactive)
same,growth inhibition,[10]; at 1.2 µM,-5% (inactive)
same,growth inhibition,[10]; at 3.7 µM,-9% (inactive)
same,growth inhibition,[10]; [16],12% (inactive) and 1% (inactive)
same,growth inhibition,[10]; at 11.0 µM,-7% (inactive)
same,growth inhibition,[10]; at 33.0 µM,6% (inactive)
same,growth inhibition,[10]; [17],99% (active) and 100% (active)
same,growth inhibition,[10]; at 50.0 µM,99.5% (active) and 99.7% (active)
same,growth inhibition,[10]; at 100.0 µM,37% (inactive)
same,growth inhibition,[15]; at 1.2 µM,-9% (inactive)
same,growth inhibition,[15]; at 3.7 µM,-15% (inactive)
same,growth inhibition,[15]; at 11.0 µM,-9% (inactive)
same,growth inhibition,[15]; at 33.0 µM,-9% (inactive)
same,growth inhibition,[15]; at 100.0 µM,15% (inactive)
